About 83,000 compounds went through this panel and 20% of them were active in at least one assay; those are over-represented in the sample as a whole.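 Activity criterion: percent growth below 10, measured after cells in 96-well plates were exposed to a single compound concentration for 48 hours.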 A number with no mark means an inactive call. Calls of active or inactive are those of the source.
Key:
Assay in all cases: NCI-60 one-dose screen, 48 h (100 = growth as untreated, 0 = no growth, -100 = all killed)
Details in all cases: 10 µM unless noted
NCI-H23 lung = system: NCI-H23 lung
NCI-H226 lung = system: NCI-H226 lung
NCI-H322M lung = system: NCI-H322M lung
HOP-62 NSCLC = system: HOP-62 NSCLC
NCI-H460 lung = system: NCI-H460 lung
HOP-92 NSCLC = system: HOP-92 NSCLC
NCI-H522 lung = system: NCI-H522 lung
A549/ATCC NSCLC = system: A549/ATCC NSCLC
786-0 renal = system: 786-0 renal

| Structure (SMILES) | growth (NCI-H23 lung) | growth (NCI-H226 lung) | growth (NCI-H322M lung) | growth (HOP-62 NSCLC) | growth (NCI-H460 lung) | growth (HOP-92 NSCLC) | growth (NCI-H522 lung) | growth (A549/ATCC NSCLC) | growth (786-0 renal) |
| --- | --- | --- | --- | --- | --- | --- | --- | --- | --- |
| O=S(=O)(NCCNc1cc(-c2c(-c3cccc(O)c3)nc3sccn23)ccn1)c1ccc(Br)cc1 | 76.2% | 62.3% | 81.1% | 102% | 54.1% | 74.9% | 66.1% | 50.1% | 52.7% |
| CN1CCN(c2ccc(Nc3ncc(Cl)c(NC[C@@H]4CCCO4)n3)cc2)CC1 | 15.8% | 8.99% (active) | 35.9% | 7.27% (active) | 13.2% | 3.21% (active) | 25.6% | 22.8% | 26% |
| CCNCCNc1cc(-c2ccc(Cl)cc2)c(C#N)c2nc3ccccc3n12 | 44.7% | 56% | 2.72% (active) | 1.55% (active) | -55.1% (active) | 53.9% | -41.7% (active) | 6.12% (active) | -57.9% (active) |
| CC(C)(O)c1cccc(F)c1 | 104% | 105% | 100% | 138% | 112% | 86.1% | 99.6% | 104% | 104% |
| NC(=Nc1ccc(N)cc1)C(N)=Nc1ccc(N)cc1 | 108% | 94.4% | 105% | 107% | 106% | 112% | 111% | 68.4% | 99.6% |
| Nc1nc(Nc2ccc(Cl)cc2)nn1S(=O)(=O)c1ccc(-c2ccc(F)cc2)cc1 | 92% | 84.4% | 109% | 84.3% | 70.9% | 75.7% | 75.3% | 71.9% | 92.1% |
| COc1ccc(-c2cc(-c3cc(OC)ccc3O)[nH]c(=O)c2C#N)cc1 | 59.1% | 73.8% | 94.5% | 53.2% | 41.6% | 31.6% | 15.4% | 79.9% | 57.3% |
| N#C/C=C(\c1ccc([N+](=O)[O-])cc1)n1nnc2cc(Cl)c(Cl)cc21 | 40.8% | 39.7% | 46.1% | 31.2% | -8.66% (active) | 45.2% | 2.18% (active) | 53.2% | -26.7% (active) |
| CC[C@@H](C[C@H](CCO)c1ccccc1)c1cc2ccccc2o1 | 92.7% | 88% | 92.9% | 84.4% | 100% | 96.8% | 77.5% | 84.3% | 91% |
| NC(N)=N/N=C(/c1ccccc1)c1ccc(N)cc1 | 101% | 89.6% | 91.2% | 100% | 110% | 92.8% | 88.5% | 99.5% | 105% |
| O=[N+]([O-])c1ccc(-c2cc3c(Nc4ccc(OCc5cccc(Cl)c5)c(Cl)c4)ncnc3s2)cc1 | 78.7% | 92.2% | 82.4% | 67.7% | 32% | 80.3% | 49.9% | 29.4% | 88.3% |
| CCOc1ccc(S(=O)(=O)c2ccc(C)cc2)c2c1no[n+]2[O-] | 82.4% | 77.2% | 92.7% | 101% | 86.4% | 36.5% | 57.1% | 97.2% | 79.6% |
| O=C(NCc1cccnc1)c1cc(-c2csc3c(=O)cc(N4CCOCC4)oc23)cc2c1OCCO2 | 50.3% | 49.8% | 40% | 30.9% | 52.5% | 19.3% | 28.4% | 40.2% | 43.5% |
| CCOc1ccc2nc(-c3cccc(OCC(=O)NC(C)C)c3)nc(Nc3ccc(-c4cn[nH]c4)cc3)c2c1 | 11.3% | 38.8% | -8.36% (active) | -36.3% (active) | -37.9% (active) | -27.9% (active) | -25.3% (active) | -34.9% (active) | -12.5% (active) |
| COc1cccc(-c2nc3sccn3c2-c2ccnc(NCCNS(=O)(=O)c3c(Cl)cccc3Cl)c2)c1 | 60.2% | 57.4% | 87.4% | 88.4% | 61% | 43% | 60.5% | 47.1% | 62.6% |
| O=C(CCl)N1c2cccc3cccc(c23)N(C(=O)CCl)C1c1cn(-c2ccccc2)nc1-c1cccc([N+](=O)[O-])c1 | 90.1% | 98.8% | 104% | 94.5% | 103% | 117% | 77.1% | 107% | 95.5% |
| Cn1c(NCCc2ccc(O)c(O)c2)nc2c1c(=O)n(Cc1ccc(Cl)cc1)c(=O)n2C | 79.1% | 84.5% | 77.2% | 88.5% | 96.9% | 47.1% | -10.7% (active) | 104% | 92.1% |
| CCOC(=O)c1c2c(c(C)n1C)-c1nn(Cc3ccc(OC)cc3)cc1CC2 | 83.2% | 94.5% | 190% | 132% | 111% | -0.787% (active) | 90.7% | 91.9% | 74.7% |
| COc1cc2c(=O)n(CCCn3ccnc3)c3c4cc5c(cc4ccc3c2cc1OC)OCO5 | 5.18% (active) | -42.5% (active) | 17.5% | 10.5% | -9.42% (active) | -5.78% (active) | 5.91% (active) | 22% | -57.3% (active) |
| CCC(C)NCc1ccccc1 (stereo unspecified) | 97.1% | 92.2% | 98.1% | 97.6% | 102% | 93.8% | 66.7% | 95.4% | 98.6% |
| NC(N)=N/N=C/c1ccc(Br)cc1 | 56.4% | 72.1% | 98.6% | 10.2% | 14.3% | 49.3% | 40% | 34.6% | -38.3% (active) |
| CCOc1ccc(-c2nc3ccc(-c4nc5ccc(N6CCN(C)CC6)cc5[nH]4)cc3[nH]2)cc1OCC | -7.66% (active) | -8.92% (active) | 42.1% | 16.7% | 17.2% | 48.8% | -18.2% (active) | 79.2% | 22.3% |
| N#Cc1c(-c2ccc(C(F)(F)F)cc2)cc(N2CC(O)C2)n2c1nc1ccccc12 | 67.7% | 16.9% | 60.8% | 7.8% (active) | 27.8% | -3.02% (active) | 34.7% | 48.1% | 20.7% |
| Cl.Fc1c[c-]c(-c2ccccn2)c(F)c1.[Pt].c1ccc(P(c2ccccc2)C([PH+](c2ccccc2)c2ccccc2)[PH+](c2ccccc2)c2ccccc2)cc1 | 5.53% (active) | 12.5% | 20.8% | 25.9% | 7.55% (active) | -12.9% (active) | 12% | 15.4% | 22.5% |
| COc1ccc(-n2ncn(CCCCCCn3cnn(-c4ccc(OC)cc4)c3=O)c2=O)cc1 | 82.9% | 80.3% | 88.4% | 89.5% | 103% | 89.4% | 76.3% | 96.7% | 96.7% |
| CCOc1cc(C2C(Cl)C(=O)N2n2cnnc2)ccc1O (stereo unspecified) | 97.2% | 106% | 97% | 74% | 104% | 91.9% | 86.2% | 90.5% | 92.7% |
| Nc1ccc2c(S(=O)(=O)O)ccc(S(=O)(=O)O)c2c1 | 100% | 101% | 121% | 92.3% | 101% | 89.1% | 85% | 92.6% | 97.8% |
| Cc1cc(N2CCCCC2)nc(N(CCNc2ccnc3cc(Cl)ccc23)Cc2ccccn2)n1 | 53.7% | 63.5% | 68.8% | 55.6% | 41.5% | 30.6% | 56.3% | 53.9% | 45.3% |
| N#Cc1c(N)n2c(nc1=Nc1ccc([N+](=O)[O-])cc1)sc1cc(Cl)ccc12 | 79% | 88.4% | 96% | 102% | 86.9% | 57.6% | 77% | 106% | 109% |
